Most compounds without a hit are left out; they make up all but 1.5% or so of the library.
EBV gp42 block: blocks Epstein-Barr virus glycoprotein 42 binding; Q1HVG2; Fluorescence polarization binding assay, mP read-out; 220,000 tested, 0.42% active; inhibition, % (tested at 21.74 µM); in the data active = inhibition above about 50%
eLon inh: inhibits E. coli Lon protease; 360,000 tested, 0.42% active; purified E. coli Lon protease, fluorescence polarization; P0A9M0; inhibition, % at 7.94 µM; in the data active = inhibition above about 13%, passing the limit was not always enough;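 note: 0% = enzyme with probe and DMSO and 100% = no enzyme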
Target sequence (P0A9M0 whole entry, looked up): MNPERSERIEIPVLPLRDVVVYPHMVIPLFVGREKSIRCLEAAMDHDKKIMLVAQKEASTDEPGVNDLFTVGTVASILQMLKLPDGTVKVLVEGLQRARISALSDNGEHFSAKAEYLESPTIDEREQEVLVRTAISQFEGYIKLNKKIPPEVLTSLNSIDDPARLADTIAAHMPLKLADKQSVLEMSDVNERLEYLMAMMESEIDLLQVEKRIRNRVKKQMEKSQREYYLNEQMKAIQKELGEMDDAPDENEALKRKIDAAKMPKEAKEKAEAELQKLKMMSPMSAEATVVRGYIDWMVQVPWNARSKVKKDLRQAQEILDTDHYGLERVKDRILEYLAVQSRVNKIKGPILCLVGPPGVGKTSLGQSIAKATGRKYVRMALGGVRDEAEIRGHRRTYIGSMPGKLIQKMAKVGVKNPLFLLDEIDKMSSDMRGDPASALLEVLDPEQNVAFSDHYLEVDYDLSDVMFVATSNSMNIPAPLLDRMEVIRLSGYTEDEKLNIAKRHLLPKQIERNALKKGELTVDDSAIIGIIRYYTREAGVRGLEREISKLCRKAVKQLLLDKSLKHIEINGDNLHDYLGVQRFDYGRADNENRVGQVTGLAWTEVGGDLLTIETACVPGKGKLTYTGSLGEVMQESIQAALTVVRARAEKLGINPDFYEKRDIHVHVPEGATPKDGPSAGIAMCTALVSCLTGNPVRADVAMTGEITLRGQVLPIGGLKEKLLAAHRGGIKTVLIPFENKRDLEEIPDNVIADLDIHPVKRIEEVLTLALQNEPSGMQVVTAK
LANA DNA inh: inhibitors of KSHV LANA C-terminal domain DNA binding. MBP-C-LANA/FAM-LBS DNA binding, fluorescence polarization. inhibition, % at 9 µM. 340,000 tested, 0.078% active. AID 504423;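 active = highest replicate inhibition at or above 60% at 9 µM, even if other replicates fall short; inactive = all replicates below 60% inhibition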;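 note: 0% = neutral control wells and 100% = 4 µM acridine orange control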
LANA-H2B inh: blocks KSHV LANA binding to histone H2A/H2B; cell-free LANA-H2A/H2B peptide, fluorescence polarization; inhibition, % (concentration not given with the values); 320,000 tested, 0.6% active; AID 2629; in the data active = inhibition mostly above about 10%, no sharp cut-off; inactive = mostly below about 6.7%
GLD-1 TGE inh: GLD-1-TGE RNA interaction inhibition (C. elegans). Q17339. purified GLD-1 + fluorescein TGE RNA, fluorescence polarization. inhibition, % at 5.96 µM. 320,000 tested, 0.44% active. AID 2280;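 active = percent inhibition above a per-plate cutoff, the plate mean of test compounds plus 3 SD, cut at about 30% in these data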;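 note: 0% = DMSO wells with GLD-1 and probe and 100% = wells lacking GLD-1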
Keap1-Nrf2 PPI: inhibitors of human Keap1-Nrf2 protein-protein interaction | Q14145 | Keap1 Kelch-Nrf2 peptide fluorescence polarization, 1536-well | inhibition, % at 9.4 µM | 340,000 tested, 0.15% active | AID 504523; in the data active = inhibition above about 12%;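 note: human Keap1 Kelch domain with fluorescein labeled Nrf2 9mer peptide probe; 0% = neutral control wells and 100% = peptide positive control; higher means more block of Keap1 binding to Nrf2 peptide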
E coli Lon conf: E. coli Lon inhibition confirmation | shares compounds with eLon inh | inhibition, % at 7.94 µM | purified E. coli Lon, fluorescence polarization | 1,400 tested, 31% active; in the data active = inhibition above about 16%;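 note: 0% = enzyme with probe and DMSO and 100% = no enzyme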
* marks the source's active call; other numbers are inactive results; i = inactive; / = not tested or not shown; + = active, no number.

SMILES	EBV gp42 block	eLon inh	LANA DNA inh	LANA-H2B inh	GLD-1 TGE inh	Keap1-Nrf2 PPI	E coli Lon conf
C[C@@H]1CC2=C(C(=O)OC(C)(C)O2)[C@H](c2ccc(Cl)cc2)O1	/	2	/	/	/	/	/
COc1cc(NC(=O)CSc2nc3c(c(=O)[nH]2)CCCC3)cc(OC)c1OC	-2	16*	1	-5	-1	-5	1
CC(C)CN(C(=O)COC(=O)c1c2c(nc3ccccc13)CCC2)c1c(N)n(Cc2ccccc2)c(=O)[nH]c1=O	/	-15	-2	1	0	-8	/
COc1cc(C)c2c(c1C=O)Oc1c(c(C)c(O)c3c1C(O)OC3=O)OC2=O (stereo unspecified)	-15	57*	9	-11	3	4	16*
O=S(=O)(NCCN1CCOCC1)c1ccc(Cl)c(Cl)c1	/	16*	0	-2	6	-8	-1
COc1ccc(-c2nc3c(C)cc(Br)cn3c2Cc2ccc(C)cc2)cc1OC	/	28*	/	/	/	/	-10
O=[N+]([O-])c1cc(-c2ccc(/C=N/c3nc4ccccn4c3-c3ccco3)o2)ccc1Cl	9	27*	5	6	26	3	12
CC(NC(=O)COC(=O)C12CC3CC(CC(Br)(C3)C1)C2)c1ccccc1 (stereo unspecified)	/	26*	1	3	8	4	-1
CCCCn1c(N)c(N(CC(C)C)C(=O)c2ccc(OCC3CCCO3)cc2)c(=O)[nH]c1=O (stereo unspecified)	/	-5	0	-2	2	-3	/
COc1ncnc2c1NC1=C(S2)C(=NCCC(=O)O)CC(C)(C)C1	140*	65*	23	5	103*	-1	154*
NC(=S)Nc1cccc2cc3ccccc3cc12	-5	42*	1	4	15	-2	113*
O=C(N/N=C/c1ccc(-c2ccc(S(=O)(=O)Nc3ncccn3)cc2)o1)c1cc2ccccc2cc1O	47	26*	2	5	6	3	30*
CC12CCCCN1CCCc1c2[nH]c2ccccc12 (stereo unspecified)	14	22*	4	-9	11	1	-2
Cc1cc(NC(=O)c2coc(=O)c(Br)c2)ccc1C(C)C	-4	24*	1	-4	1	-3	19*
COC(=O)c1cc(-c2ccc(S(=O)(=O)N3CCCCC3)cc2)c(C(F)(F)F)s1	0	1	1	-1	-3	1	/
CCc1nc2ccc(C(=O)Nc3cccc(NS(C)(=O)=O)c3)cn2c1N(CCC(C)C)CCN(C)C	/	7	/	/	/	/	/
CN1C=CC2=C(C#N)C(N)C(C#N)(C#N)C(c3ccccc3)C2C1 (stereo unspecified)	63*	17*	41	8	46*	10	-31
COc1cccc(NC(=S)N(CCc2c(C)[nH]c3ccc(C)cc23)Cc2cccs2)c1	-18	-10	0	7	2	-3	/
O=c1c(/C=C(\O)c2ccc(F)cc2)nc2ccccc2n1-c1ccccc1	14	+	33	-3.4*	-17	-21	-205
O=C1CCC/C(=N\NC(=O)c2ccc(COc3cccc4cccnc34)cc2)C1	-2	37*	1	-2	49*	-2	3
COc1ccc(N2CCN(CC(O)COCCOc3ccc(Br)cc3)CC2)cc1 (stereo unspecified)	4	-20	-1	4	3	2	/
CC(=O)Nc1cc(-c2ccccc2N(C)C)cn2c(-c3ccc(S(C)(=O)=O)cc3)cnc12	/	+	/	/	/	/	55*
CC(=O)N1CC=C2C(C#N)=C(N)C(C#N)(C#N)C(CCc3ccccc3)C2C1 (stereo unspecified)	7	5	0	1	6	-10	/
CN(C)c1ccc2nc3c(=O)[nH]c(=O)nc-3n(CC(O)C(O)C(O)CO)c2c1 (stereo unspecified)	/	165*	24	30*	163*	-90	82*
COc1cccc(C2=CC(=O)CC(C)(C)C2=O)c1	/	12*	/	/	/	/	-13
SMILES	EBV gp42 block	eLon inh	LANA DNA inh	LANA-H2B inh	GLD-1 TGE inh	Keap1-Nrf2 PPI	E coli Lon conf
CCCCCC1CCC(C(=O)N2CCOCC2)CC1 (stereo unspecified)	/	2	1	-2	-5	0	/
COc1ccc(NC2CCN(C3CC(=O)N(c4ccc(F)c(Cl)c4)C3=O)CC2)cc1 (stereo unspecified)	5	17*	-1	-2	3	-3	-3
Nc1c(NCc2ccccc2)c(=O)[nH]c(=O)n1Cc1ccccc1	7	15*	17	7	86*	7	16
Cc1ccc(S(=O)(=O)NCc2ccc(C(=O)NCCN(Cc3ccccc3)C(C)C)cc2)cc1	-8	1	1	-5	1	-2	/
CCCC(=O)N1CCC1(C)C(=O)NS(=O)(=O)c1ccccc1 (stereo unspecified)	/	13	/	/	/	/	/
CCC(C)[C@H](NC(=O)NCCC1=CCCCC1)C(=O)OC (stereo partly specified)	-19	-4	-1	-1	0	-3	/
Cc1ccccc1C(=O)N1CCN(c2ccc(N3CCOCC3)nn2)CC1	/	23*	-1	3	4	2	6
COCC(=O)Nc1ccc2c(c1)[C@@H]1C[C@H](CC(=O)NCc3cccc(F)c3)O[C@@H](CO)[C@@H]1O2	/	-10	/	/	/	/	/
CCCCNC(=O)C1(C)CCCCN1C(=O)c1c(C)noc1C (stereo unspecified)	/	2	/	/	/	/	/
Cn1c(N2CCOCC2)c(C#N)c2ccccc21	/	4	-2	4	-4	2	/
COCCOC(=O)c1ccc(NC(=O)COc2ccc([N+](=O)[O-])cc2)cc1	-3	-1	-2	-2	8	0	/
CC1(OC(=O)c2ccco2)C(=O)C=C2C=C(C3CC3)OC=C2C1=O (stereo unspecified)	/	25*	11	5	63*	-1	13
CCc1nn(C(CC)C(=O)NCc2cccc(OC)c2)c(=O)c2cc3occc3n12 (stereo unspecified)	/	-3	-1	7	3	1	/
COc1cccc(NC(=O)N(C)C[C@H]2Oc3ncc(Br)cc3C(=O)N([C@H](C)CO)C[C@H]2C)c1	/	13*	/	/	/	/	-11
N#CC1(NC(=O)COC(=O)c2ncc(Cl)c(Cl)c2Cl)CCCCC1	/	-9	1	-8	3	-4	/
Cc1ccc(C(O)c2ncc(-c3cccc(C(F)(F)F)c3)[nH]2)cc1 (stereo unspecified)	/	15*	/	/	/	/	2
CC(C)(CN1CCc2ccccc2C1)NS(=O)(=O)c1ccc(Cl)cc1	0	17*	1	25*	-1	0	13
O=C1NC(=O)C2(N1)C(=O)c1cccc3cccc2c13 (stereo unspecified)	/	+	/	/	/	/	+
CCc1ccc(C(=O)NC(C(=O)NCC2CCCO2)C(C)C)cc1 (stereo unspecified)	-2	-4	1	-2	3	-3	/
CCCCc1nc2cc(C(=O)N3CCCC3)ccc2o1	/	-6	-1	-2	-2	2	/

Screens deposited in PubChem BioAssay by several laboratories.
